Results: PubChem BioAssay AID1445 (SRMLSC, 2008)
Hit rate of the full screen: of about 220,000 compounds, about 910 (0.41%) were called active.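 How the source made its calls: active means primary inhibition above the hit cutoff, then over 50% inhibition at one or more dose response concentrations (cut at about 23% in these data, passing the limit was not always enough); inconclusive means conflicting primary data, or primary hits not chosen for dose response; inactive means low primary inhibition, or under 50% at every dose.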 The list comes from a sample in which actives are over-represented; it also holds similar structures and randomly drawn compounds. Results with a measured potency or affinity are listed apart.

These compounds were tested against Aminopeptidase N (Plasmodium falciparum (isolate 3D7)) (UniProt O96935) (assay: P. falciparum M1AAP inhibitors, biochemical, fluorogenic H-Leu-NHMec substrate, 1536-well (AID 1445;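 further: plate controls were DMSO full reaction for no effect and no enzyme background for full effect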)). Settings: recombinant M1AAP, H-Leu-NHMec fluorogenic kinetic assay; at 30 µM, stronger effect = higher value unless noted.
Chain of Aminopeptidase N (Plasmodium falciparum (isolate 3D7)) (O96935 whole entry, looked up): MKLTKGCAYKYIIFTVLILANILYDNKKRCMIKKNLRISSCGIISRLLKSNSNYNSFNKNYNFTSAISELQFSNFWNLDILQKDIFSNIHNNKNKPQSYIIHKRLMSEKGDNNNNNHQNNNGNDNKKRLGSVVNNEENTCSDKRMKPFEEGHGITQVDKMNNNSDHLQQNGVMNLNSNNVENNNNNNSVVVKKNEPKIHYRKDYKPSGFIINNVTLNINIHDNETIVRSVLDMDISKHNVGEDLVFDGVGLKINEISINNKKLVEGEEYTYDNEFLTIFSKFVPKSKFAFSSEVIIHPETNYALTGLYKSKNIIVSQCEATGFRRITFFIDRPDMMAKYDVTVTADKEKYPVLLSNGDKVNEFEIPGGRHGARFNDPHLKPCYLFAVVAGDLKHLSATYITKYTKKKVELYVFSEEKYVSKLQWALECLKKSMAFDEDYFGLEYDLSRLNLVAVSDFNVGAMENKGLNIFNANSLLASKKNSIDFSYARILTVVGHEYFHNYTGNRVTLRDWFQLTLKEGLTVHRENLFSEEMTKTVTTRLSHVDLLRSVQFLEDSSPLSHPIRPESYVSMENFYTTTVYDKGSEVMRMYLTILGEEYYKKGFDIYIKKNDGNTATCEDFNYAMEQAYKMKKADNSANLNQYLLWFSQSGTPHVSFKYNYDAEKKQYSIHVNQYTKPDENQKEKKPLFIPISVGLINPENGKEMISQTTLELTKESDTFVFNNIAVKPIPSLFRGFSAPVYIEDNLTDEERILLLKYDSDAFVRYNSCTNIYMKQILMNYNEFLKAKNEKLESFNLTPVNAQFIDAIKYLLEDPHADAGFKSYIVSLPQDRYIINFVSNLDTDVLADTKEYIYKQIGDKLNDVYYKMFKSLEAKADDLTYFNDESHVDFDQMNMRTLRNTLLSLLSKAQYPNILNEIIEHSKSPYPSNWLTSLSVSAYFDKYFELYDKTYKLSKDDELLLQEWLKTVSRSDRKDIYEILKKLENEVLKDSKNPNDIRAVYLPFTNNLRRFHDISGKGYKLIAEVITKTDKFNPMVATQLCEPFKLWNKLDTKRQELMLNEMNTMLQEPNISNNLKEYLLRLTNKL
In the case of `Cc1ccc(Cc2cc(C)n[nH]c2=O)cc1`, the inhibition is reported as 9.53% (inactive).
`Cc1cc(C)c2[nH]c(=O)c(C(c3nnnn3C(C)(C)C)N(Cc3ccco3)CC3CCCO3)cc2c1` (centres undefined) was tested, and the inhibition was 11.4% (inactive).
For `Cc1cccc(N2C(N)=C(C#N)C(C#N)(C#N)C2c2ccccc2)c1` (centres undefined), the inhibition was 7.85% (inactive).
In the case of `CCOC(=O)C1CCN(C(=O)COc2ccc(N(C)S(=O)(=O)c3ccc(OCC)cc3)cc2)CC1`, the inhibition is reported as -2.18% (inactive).
`Cc1ccc(CNC(=O)C(Cc2ccccc2)NS(=O)(=O)c2cccs2)cc1` (centres undefined) was tested, and the inhibition was -3.28% (inactive).
With `O=C1CC(N(Cc2ccc3c(c2)OCO3)C(=O)Nc2ccc(F)cc2)C(=O)N1c1ccccc1` (centres undefined) the inhibition was 20.8% (inactive).
In the case of `Cc1ccc(S(=O)(=O)N(C)Cc2ccc(C(=O)N/N=C/c3ccc(OC(F)F)cc3)cc2)cc1`, the inhibition is reported as -2.98% (inactive).
`OCCNCCOc1ccccc1F` was tested, and the inhibition was 7.92% (inactive).
In the case of `Nc1nnc(CC(=O)N/N=C/c2ccc([N+](=O)[O-])cc2)s1`, the inhibition is reported as 9.02% (inactive).
For `CC1(C)Oc2ccc3ccc(=O)oc3c2-c2cn[nH]c21`, the inhibition was 26.5% (active).
With `Cc1ccc(C(=O)Nc2ccc3c(c2)CCC3)o1` the inhibition was 6.8% (inactive).
For `CC1CCCCN1C(=S)NC(=O)c1cccs1` (centres undefined), the inhibition was 13.7% (inactive).
For `COc1ccc(C(=O)N2CCC(n3c(C)nc4cc(F)ccc43)CC2)cc1`, the inhibition was -1.13% (inactive).
For `COc1cc(OC)cc(-c2nnc(SCC(=O)N(Cc3ccccc3)C(C)(C)C)o2)c1`, the inhibition was 1.01% (inactive).
`O=C(Nc1cccc(NC(=O)c2cccs2)c1)c1ccco1` was tested, and the inhibition was 14.8% (inactive).
For `Cc1ccc(C)c(N2CCN(C(=O)c3ccc(CSc4nc5ccncc5[nH]4)cc3)CC2)c1`, the inhibition was -6.94% (inactive).
For `[2H]c1c([2H])c([2H])c(-c2nc(N3CCCCCC3)sc2C(=O)c2ccccc2)c([2H])c1[2H]`, the inhibition was 6.9% (inactive).
For `COc1ccc(/C=C(/C#N)C(=O)Nc2ccc(O)cc2)cc1C(=O)O`, the inhibition was 15.9% (inactive).
With `O=S(=O)(c1ccccc1)N1CCCC1c1cccs1` (centres undefined) the inhibition was 0.58% (inactive).
With `CC(C)c1ccccc1NC(=O)CNCCc1ccc(C(F)(F)F)cc1` the inhibition was 4.1% (inactive).
For `O=S(=O)(Nc1cc(Sc2ncn[nH]2)c(O)c2ccccc12)c1ccccc1`, the inhibition was 13.5% (inactive).
For `COc1ccc(C=C2C(=O)c3ccccc3C2=O)cc1O`, the inhibition was 13.7% (inactive).
In the case of `O=C(CSc1ncnc2scc(-c3ccccc3)c12)Nc1ccc(C(=O)O)cc1`, the inhibition is reported as 7.21% (inactive).
In the case of `COc1ccc(NC(=S)NC(=O)/C=C/c2cccs2)cc1`, the inhibition is reported as 10.7% (inactive).
With `c1ccn2c(SCc3ccc4c(c3)OCO4)nnc2c1` the inhibition was 3.07% (inactive).
For `CCOc1cc(/C=C2\SC(=O)N(c3ccc(O)cc3)C2=O)ccc1O`, the inhibition was 15.2% (inactive).
`CCCn1c(OC)nc2c1c(=O)n(C)c(=O)n2C` was tested, and the inhibition was 1.88% (inactive).
For `O=C(O)c1cc(-c2ccc(/C=N/Nc3ccc(Cl)cc3)o2)ccc1Cl`, the inhibition was 16.9% (inactive).
In the case of `Cc1cccc(N(CC(=O)NC(C)(C)C)C(=O)CS(=O)CC(=O)Nc2ccc3c(c2)OCO3)c1` (centres undefined), the inhibition is reported as 3.73% (inactive).
For `CCc1[nH]c(=O)c(C#N)c2c1CSC(C)(C)C2`, the inhibition was 10.3% (inactive).
In the case of `Cc1ccc(CNC(=O)CSc2nc3ccsc3c(=O)n2Cc2ccc(C(=O)O)cc2)cc1`, the inhibition is reported as 33.8% (inactive).
For `O=C(OC1CCOC1=O)c1ccc(Cl)c(S(=O)(=O)N2CCCCC2)c1` (centres undefined), the inhibition was 1.33% (inactive).
For `FC(F)(F)c1cc(-c2cccs2)nc2cc(-c3cccs3)nn12`, the inhibition was 2.78% (inactive).
For `O=c1c(-c2ccc3c(c2)OCCO3)coc2cc(O)cc(O)c12`, the inhibition was 13.2% (inactive).
For `Cn1nc(C(F)(F)F)c2cc(C(=O)Nc3ccc(F)c(Cl)c3)sc21`, the inhibition was 8.67% (inactive).
In the case of `Cc1ccc(OCC(=O)Nc2ccc(S(=O)(=O)Nc3ccccn3)cc2)cc1C`, the inhibition is reported as -0.21% (inactive).
In the case of `Cc1cc(C)n(-c2ccc(C(=O)OCC(=O)c3c(N)n(C)c(=O)n(C)c3=O)cc2)n1`, the inhibition is reported as 4.93% (inactive).
`COC(=O)N/N=C/c1cc(Br)ccc1O` was tested, and the inhibition was 17.8% (inactive).
`Cc1c(C)c2cc(Cl)c(O)c(CN(C)C)c2oc1=O` was tested, and the inhibition was 14.8% (inactive).
For `COc1ccccc1NC(=O)Nc1ccccc1N1CCOCC1`, the inhibition was 3.89% (inactive).
For `Cc1ccc(-n2c(SCC(=O)NCC3CCCO3)nc3c(c2=O)SCC3)cc1` (centres undefined), the inhibition was 4.19% (inactive).
In the case of `O=C(CN1CCN(Cc2ccc(Cl)cc2)C1=O)NCCN1CCCC1`, the inhibition is reported as 1.07% (inactive).
For `CC(=O)Nc1ccc(NC(=O)CSc2nc3nc(-c4cccs4)cc(C(F)(F)F)c3c(=O)[nH]2)cc1`, the inhibition was 13.8% (inactive).
`CCCCCOc1ccccc1C(=O)NCCC(=O)O` was tested, and the inhibition was 0.09% (inactive).
For `NC(=O)c1nnsc1Sc1c(C(N)=O)nnn1-c1cccc(N)c1`, the inhibition was 4.16% (inactive).
For `CCCCc1cc(=O)oc2cc(O)ccc12`, the inhibition was 31.7% (inactive).
In the case of `Nc1ccccc1SCc1ccccc1Cl`, the inhibition is reported as 1.31% (inactive).
For `COc1ccc(C(=O)NNC(=O)Nc2ccc(C)cc2)cc1`, the inhibition was -2.61% (inactive).
In the case of `CC(=O)NS(=O)(=O)c1ccc(N=c2ssc3c2-c2cc(C)ccc2NC3(C)C)cc1`, the inhibition is reported as 9.04% (inactive).
For `CCOc1ccccc1NC(=O)CSc1nc2nc(-c3cccs3)cc(C(F)(F)F)c2c(=O)[nH]1`, the inhibition was 3.01% (inactive).
For `C=CCn1c(COc2ccc(Cl)cc2)nnc1SCC(=O)N/N=C/c1cccc(O)c1`, the inhibition was 6.07% (inactive).
For `COc1ccc(N/C(C)=C2/C(=O)C(=O)N(CCO)C2c2ccc([N+](=O)[O-])cc2)cc1` (centres undefined), the inhibition was 23.9% (active).
With `Cc1nnc(SCC(=O)Nc2sc3c(c2C(N)=O)CCCC3)[nH]c1=O` the inhibition was 11.5% (inactive).
For `CC(=O)Nc1sc(C)c(C)c1C(=O)Nc1ccc(C)cc1`, the inhibition was 10.1% (inactive).
`CN(C)CCCNC(=O)c1cc(C(=O)C2CCCCC2)c[nH]1` was tested, and the inhibition was 3.52% (inactive).
For `Cc1ccc(C(=O)NCC(=O)OCC(=O)c2c(N)n(C)c(=O)n(C)c2=O)s1`, the inhibition was 5.58% (inactive).
`COC(=O)CSc1ncnc2scc(-c3ccccc3)c12` was tested, and the inhibition was 8.48% (inactive).
`Cc1ccc(N2C(=O)/C(=C\c3ccco3)SC2=S)cc1` was tested, and the inhibition was 2.77% (inactive).
`N=c1c2c3c(sc2nc2n1CCC2)CCCC3` was tested, and the inhibition was 7.32% (inactive).
With `O=C(CSc1nnc(-c2ccccc2)n1Cc1ccccc1)NNC(=O)c1ccccc1O` the inhibition was 16.1% (inactive).
With `O=S(=O)(Cc1ccccc1)Nc1ccc(Br)cn1` the inhibition was 1.35% (inactive).
`C/C(Cn1cnc([N+](=O)[O-])n1)=N\NC(=O)c1ccccc1` was tested, and the inhibition was 15.8% (inactive).
In the case of `CC(Cc1cccs1)NC(=S)Nc1ccc(Cl)c(Cl)c1` (centres undefined), the inhibition is reported as -3.88% (inactive).
For `COC(=O)c1noc(C)c1-c1ccnn1C(=O)c1ccc(C)cc1`, the inhibition was 5.18% (inactive).
For `CSc1ncc(Cl)c(C(=O)Nc2cccc(C)c2)n1`, the inhibition was 6.29% (inactive).
For `CC(=O)NCc1cc(-c2nn(C)c(=O)c3ccccc23)ccc1C`, the inhibition was 12.1% (inactive).
For `CC1CC(NC(=O)C2(C)CC2(Cl)Cl)CC(C)(C)C1` (centres undefined), the inhibition was 1.77% (inactive).
`CC(NC(=O)c1ccccc1Cl)C(=O)O` (centres undefined) was tested, and the inhibition was -7.3% (inactive).
`CCOc1ccc(N2C(=O)C(=O)/C(=C(/O)c3ccccc3)C2c2ccccc2[N+](=O)[O-])cc1` (centres undefined) was tested, and the inhibition was 5.86% (inactive).
`CCOc1ccc(N(C(=O)c2ccccc2Cl)C2=NC(C)(C)CS2)cc1` was tested, and the inhibition was 5.11% (inactive).
In the case of `Cc1ccc(CNC(=O)CN(CCc2ccccc2)S(C)(=O)=O)cc1`, the inhibition is reported as 1.36% (inactive).
For `COc1cc(/C=C/C(=O)O)cc(S(=O)(=O)NCc2ccco2)c1OC`, the inhibition was 4.28% (inactive).
`CCC(C)NC(=O)CN(C)S(=O)(=O)c1ccc2c(c1)c(=O)n(C)c(=O)n2C` (centres undefined) was tested, and the inhibition was -4.82% (inactive).
With `O=C(CSc1ccc(-c2ccccn2)nn1)c1ccc(F)cc1` the inhibition was 1.12% (inactive).
`Cc1ccc(C(=O)N/N=C\c2ccc(-c3ccc(Cl)cc3)o2)cn1` was tested, and the inhibition was 8.72% (inactive).
`Cc1onc(-c2ccncc2)c1C(=O)O` was tested, and the inhibition was 0.4% (inactive).
For `O=c1c2ccccc2nnn1Cc1ccccc1Cl`, the inhibition was -2.79% (inactive).
In the case of `CCC(=O)c1ccc(N2CCN(S(=O)(=O)c3ccccc3)CC2)c(F)c1`, the inhibition is reported as -2.32% (inactive).
In the case of `O=c1c2ccccc2nc(SCc2cc(F)ccc2F)n1C1CCCC1`, the inhibition is reported as 6.96% (inactive).
With `CCOC(=O)C1=C(C)N=c2s/c(=C3\C(=O)Nc4ccccc43)c(=O)n2C1c1ccc2c(c1)OCO2` (centres undefined) the inhibition was 8.57% (inactive).
With `CC(NCC1(N2CCOCC2)CCCCC1)C(=O)Nc1ccc(Cl)cc1Cl` (centres undefined) the inhibition was -2.83% (inactive).
In the case of `Cc1[nH][nH]c(=O)c1C(c1ccc(O)c([N+](=O)[O-])c1)c1c(C)[nH][nH]c1=O`, the inhibition is reported as 14% (inactive).
For `COc1ccc(N/C(C)=C2/C(=O)C(=O)N(CCO)C2c2ccc(Br)cc2)cc1` (centres undefined), the inhibition was 7.27% (inactive).
With `CCOc1cc(N2CCOCC2)c(OCC)cc1NC(=O)c1ccc(S(C)(=O)=O)cc1` the inhibition was 9.02% (inactive).
For `CC(=O)Nc1cccc(NS(=O)(=O)c2ccccc2[N+](=O)[O-])c1`, the inhibition was -4.08% (inactive).
For `Cc1ccc(C2=NNC(=O)C(c3c[nH]c4ccccc34)C2)cc1` (centres undefined), the inhibition was 1.55% (inactive).
For `CN1CCc2c(sc(NC(=O)c3ccc(S(=O)(=O)N4CCc5ccccc54)cc3)c2C(N)=O)C1`, the inhibition was 5.03% (inactive).
`CCOc1ccccc1N(CC(=O)NCCOC)C(=O)CCC(=O)Nc1ccccn1` was tested, and the inhibition was -5.17% (inactive).
`O=C(Cn1cccc1C(=O)c1ccccc1)NCc1ccccn1` was tested, and the inhibition was 4.68% (inactive).
With `CCN(CC)CCCNc1oc(-c2ccccc2[N+](=O)[O-])nc1C#N` the inhibition was 9.93% (inactive).
`CC1Nc2ccccc2C(=O)N1NS(=O)(=O)c1ccccc1` (centres undefined) was tested, and the inhibition was 1.49% (inactive).
In the case of `CCOC(=O)CSCC(=O)Nc1nnc(-c2cccc([N+](=O)[O-])c2)s1`, the inhibition is reported as 2.17% (inactive).
For `Cc1ccc(-n2c(C)nc3c(cnn3-c3ccc(C)c(C)c3)c2=O)cc1C`, the inhibition was 2.27% (inactive).
`COc1ccc(C2CC(=O)NC3=C2C(=O)CCC3)cc1Cl` (centres undefined) was tested, and the inhibition was -1.4% (inactive).
